Assay results: PubChem BioAssay AID1159580 (chemical genetic matrix, 2015)
Out of some 5,500 compounds screened, about 2,000 (36%) were called active. Inconclusive results (about 18%) are left out. This is one part of the list. A number with no mark means an inactive call. Cut-off read from the data, not from the text of the source: active = normalized growth mostly below about 0.91 (no sharp cut-off); inconclusive = no clear call, values can overlap the other calls; inactive = mostly above about 0.92.

Assay: chemical genetic growth profiling, strain panel (AID 1159580);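 note: tested at 20 µM; growth read once vehicle control cultures reached saturation at 30 °C; 1 = growth at the plate median or of vehicle wells; lower values mean less growth of the strain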
Conditions: S. cerevisiae deletion strains, growth OD
[1] = locus YAL013W, strain DEP1, hits give low values
[2] = locus YMR263W, strain SAP30, hits give low values
[3] = locus YPL055C, strain LGE1, hits give low values
[4] = locus YPL241C, strain CIN2, hits give low values
[5] = locus YDL101C, strain DUN1, hits give low values
[6] = locus YHR030C, strain SLT2, hits give low values

## CC[C@H]1CN2CCc3cc(OC)c(OC)cc3[C@@H]2C[C@@H]1C[C@H]1NCCc2cc(OC)c(OC)cc21
[1]
  normalized growth: 1.01
Locus YAL040C, strain CLN3, hits give low values
  normalized growth: 0.999
Locus YCL061C, strain MRC1 (second series), hits give low values
  normalized growth: 0.995
Locus YDR363W, strain ESC2, hits give low values
  normalized growth: 0.999
Locus YER002W, strain NOP16, hits give low values
  normalized growth: 1
Locus YGR229C, strain SMI1, hits give low values
  normalized growth: 0.994
[2]
  normalized growth: 1.01
Locus YMR307W, strain GAS1, hits give low values
  normalized growth: 1.01
Locus YNL128W, strain TEP1, hits give low values
  normalized growth: 0.999
Locus YNL175C, strain NOP13, hits give low values
  normalized growth: 1.03
Locus YNL197C, strain WHI3, hits give low values
  normalized growth: 1.02
Locus YNL224C, strain SQS1, hits give low values
  normalized growth: 1.02
Locus YOR083W, strain WHI5 (second series), hits give low values
  normalized growth: 1.02
[3]
  normalized growth: 1.02
[4]
  normalized growth: 1

## O=C(Nc1ccccn1)c1cc(-c2ccccc2)c(C(F)(F)F)s1
Locus YAR019C, strain CDC15, hits give low values
  normalized growth: 0.954
Locus YBL105C, strain PKC1, hits give low values
  normalized growth: 0.94
Locus YBR135W, strain CKS1, hits give low values
  normalized growth: 0.947
Locus YBR136W, strain MEC1, hits give low values
  normalized growth: 0.953
Locus YBR160W, strain CDC28, hits give low values
  normalized growth: 0.939
Locus YDL017W, strain CDC7, hits give low values
  normalized growth: 0.945
Locus YDL028C, strain MPS1, hits give low values
  normalized growth: 0.95
[5]
  normalized growth: 0.944
Locus YDL108W, strain KIN28, hits give low values
  normalized growth: 0.962
Locus YDL132W, strain cdc53, hits give low values
  normalized growth: 0.942
Locus YDL214C, strain PRR2, hits give low values
  normalized growth: 0.897
Locus YDR052C, strain DBF4, hits give low values
  normalized growth: 0.955
Locus YDR054C, strain cdc34, hits give low values
  normalized growth: 0.947
Locus YDR226W, strain ADK1, hits give low values
  normalized growth: 0.965
Locus YDR477W, strain SNF1, hits give low values
  normalized growth: 0.969
Locus YER123W, strain YCK3, hits give low values
  normalized growth: 0.967
Locus YER133W, strain GLC7, hits give low values
  normalized growth: 0.961
Locus YFL009W, strain cdc4, hits give low values
  normalized growth: 0.955
Locus YFL029C, strain CAK1, hits give low values
  normalized growth: 0.939
Locus YFR003C, strain YPI1, hits give low values
  normalized growth: 0.95
Locus YFR019W, strain FAB1, hits give low values
  normalized growth: 0.953
Locus YFR028C, strain CDC14, hits give low values
  normalized growth: 0.959
Locus YGR040W, strain KSS1, hits give low values
  normalized growth: 0.96
Locus YGR052W, strain FMP48, hits give low values
  normalized growth: 0.971
Locus YGR092W, strain DBF2, hits give low values
  normalized growth: 0.902
[6]
  normalized growth: 0.816 (active)
Locus YHR079C, strain IRE1, hits give low values
  normalized growth: 0.877
Locus YHR082C, strain KSP1, hits give low values
  normalized growth: 0.918
Locus YHR205W, strain SCH9, hits give low values
  normalized growth: 0.836
Locus YIL147C, strain SLN1, hits give low values
  normalized growth: 0.949
Locus YJL095W, strain BCK1, hits give low values
  normalized growth: 0.916
Locus YJL128C, strain PBS2, hits give low values
  normalized growth: 0.909
Locus YJL157C, strain FAR1, hits give low values
  normalized growth: 0.948
Locus YJR016C, strain ILV3, hits give low values
  normalized growth: 0.951
Locus YJR066W, strain TOR1 (second series), hits give low values
  normalized growth: 1
Locus YJR066W, strain TOR1, hits give low values
  normalized growth: 0.897
Locus YKL048C, strain ELM1, hits give low values
  normalized growth: 0.948
Locus YKL067W, strain YNK1, hits give low values
  normalized growth: 0.928
Locus YKL101W, strain HSL1, hits give low values
  normalized growth: 0.929
Locus YKL193C, strain SDS22, hits give low values
  normalized growth: 0.929
Locus YKL203C, strain TOR2, hits give low values
  normalized growth: 1.01
Locus YLR113W, strain HOG1, hits give low values
  normalized growth: 0.77 (active)
Locus YLR133W, strain CKI1, hits give low values
  normalized growth: 0.941
Locus YLR403W, strain SFP1, hits give low values
  normalized growth: 0.97
Locus YML070W, strain DAK1, hits give low values
  normalized growth: 0.924
Locus YMR001C, strain CDC5, hits give low values
  normalized growth: 0.921
Locus YMR205C, strain PFK2 (second series), hits give low values
  normalized growth: 0.934
Locus YMR277W, strain FCP1, hits give low values
  normalized growth: 0.928
Locus YNL006W, strain LST8, hits give low values
  normalized growth: 0.94
Locus YNL020C, strain ARK1, hits give low values
  normalized growth: 0.931
Locus YNL161W, strain CBK1, hits give low values
  normalized growth: 0.934
Locus YNL183C, strain NPR1, hits give low values
  normalized growth: 0.887
Locus YNL207W, strain RIO2, hits give low values
  normalized growth: 0.935
Locus YNL222W, strain SSU72, hits give low values
  normalized growth: 0.941
Locus YNL307C, strain MCK1 (second series), hits give low values
  normalized growth: 0.897
Locus YOL078W, strain AVO1, hits give low values
  normalized growth: 0.934
Locus YOL136C, strain PFK27, hits give low values
  normalized growth: 0.893
Locus YOR061W, strain CKA2, hits give low values
  normalized growth: 0.95
Locus YOR119C, strain RIO1, hits give low values
  normalized growth: 0.945
Locus YOR231W, strain MKK1, hits give low values
  normalized growth: 0.876
Locus YOR329C, strain SCD5, hits give low values
  normalized growth: 0.935
Locus YPL031C, strain PHO85, hits give low values
  normalized growth: 0.954
Locus YPL153C, strain RAD53, hits give low values
  normalized growth: 0.963
Locus YPL204W, strain HRR25, hits give low values
  normalized growth: 0.945
Locus YPL209C, strain IPL1, hits give low values
  normalized growth: 0.938
Locus YPL256C, strain CLN2, hits give low values
  normalized growth: 0.806 (active)
Locus YPR025C, strain CCL1, hits give low values
  normalized growth: 0.942
Locus YPR106W, strain ISR1, hits give low values
  normalized growth: 0.936
Locus YPR111W, strain DBF20, hits give low values
  normalized growth: 0.975
Strain NNK1, hits give low values
  normalized growth: 0.919
Strain TSCII, hits give low values
  normalized growth: 0.938

## O=C(Nc1cc(C(F)(F)F)cc(C(F)(F)F)c1)C(Sc1ccccn1)c1ccccc1 (configuration not stated)
[1]
  normalized growth: 0.998
Locus YBR229C, strain ROT2, hits give low values
  normalized growth: 0.983
[5]
  normalized growth: 0.987
Locus YDL134C, strain PPH21, hits give low values
  normalized growth: 0.979
Locus YDR150W, strain NUM1, hits give low values
  normalized growth: 1
Locus YEL061C, strain CIN8, hits give low values
  normalized growth: 0.988
Locus YGR078C, strain PAC10, hits give low values
  normalized growth: 0.989
[6]
  normalized growth: 0.982
Locus YHR087W, strain rtc3, hits give low values
  normalized growth: 0.973
Locus YJR043C, strain POL32, hits give low values
  normalized growth: 0.995
Locus YJR075W, strain HOC1, hits give low values
  normalized growth: 1.01
Locus YLR039C, strain RIC1, hits give low values
  normalized growth: 0.944
Locus YLR058C, strain SHM2 (second series), hits give low values
  normalized growth: 0.978
Locus YLR085C, strain ARP6, hits give low values
  normalized growth: 1.02
Locus YLR262C, strain YPT6, hits give low values
  normalized growth: 0.962
Locus YML094W, strain GIM5, hits give low values
  normalized growth: 0.953
Locus YMR219W, strain ESC1, hits give low values
  normalized growth: 0.99
[2]
  normalized growth: 1.03
Locus YNL153C, strain GIM3, hits give low values
  normalized growth: 1.01
Locus YNL298W, strain CLA4 (second series), hits give low values
  normalized growth: 1.01
Locus YNL322C, strain KRE1, hits give low values
  normalized growth: 0.991
Locus YNR030W, strain Alg12, hits give low values
  normalized growth: 0.997
Locus YOL006C, strain TOP1, hits give low values
  normalized growth: 0.997
[3]
  normalized growth: 1.03
[4]
  normalized growth: 0.98
Locus YPR135W, strain CTF4, hits give low values
  normalized growth: 0.959
